This is part of a sample that, as a whole, favours compounds with a hit. Of some 83,000 tested, about 20% had one in any assay.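 Assay: single dose, 48 h. Readout: percent growth (0 = no net growth; negative = cell death). Active: <10.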 The source made the active and inactive calls.
What follows are molecules tested on SW-620 colon (assay: NCI-60 one-dose screen, 48 h (100 = growth as untreated, 0 = no growth, -100 = all killed)). Conditions: 10 µM unless noted.
Description: Growth inhibition of the SW-620 human tumor cell line is measured as a screen for anti-cancer activity. Cells are grown in 96 well plates and exposed to the test compound for 48 hours. Compounds are tested at a single concentration, which is 10^-5 M for most compounds. The reported endpoint is percent growth (GI% or GIPRCNT), where numbers from 0 - 100% represent growth inhibition, and numbers from -100% - 0 represent cell death. For example, a value of 40 represents 60% growth inhibition. A value of 0 means no net growth occurred over the course of the experiment. A value of -40 indicates 40% of cells at the beginning of the experiment died by the end of the experiment. A value of -100 means all cells are dead at the end of the experiment.
NCI-60 Human Tumor Cell Lines Screen was performed using the standard one-dose NCI protocol, which is described in more detail at https://dtp.cancer.gov/discovery_development/nci-60/default.htm.
Compounds with GIPRCNT values below 10 were considered active. Activity score was based on GIPRCNT using the following formula: […]
Score is 0 for GIPRCNT values of 100 or above, 50 for GIPRCNT values of 0, and 100 for GIPRCNT values of -100.

Row | Compound | growth
1 | Cc1cnc(NC(=O)Nc2cc(Br)c(C)cc2OC[C@@H]2CNCCO2)cn1 | 20.8% (inactive)
2 | O=C(COc1ccc(/C=C2\Cc3ccc(Cl)cc3C2=O)cc1)Nc1nccs1 | 106% (inactive)
3 | CNC(=O)c1cc(Oc2cccc3nc(Nc4ccc(Oc5ccccc5)cc4)ccc23)ccn1 | 87.8% (inactive)
4 | N#CC[C@H](C1CCCC1)n1cc(-c2ncnc3[nH]ccc23)cn1 | 73.2% (inactive)
5 | O=C1C=CC2(NN=C(c3ccccc3)N2c2ccccc2)c2cccc(O)c21 (stereo not given) | 34.9% (inactive)
6 | Clc1ccc2c(NCCNc3nc(N4CCCC4)nc4ccccc34)ccnc2c1 | 5.27% (active)
7 | CC(=O)c1c(C)c2cnc(Nc3ccc(N4CCNCC4)cn3)nc2n(C2CCCC2)c1=O | 27.3% (inactive)
8 | Cc1nc(-c2cn3c(n2)-c2ccc(-c4cnn(C(C)(C)C(N)=O)c4)cc2OCC3)n(C(C)C)n1 | 44% (inactive)
9 | COC(=O)CC[C@@H](C)[C@H]1CC[C@H]2C3CC[C@@H]4C[C@@H]5CC[C@]4(C)[C@@]3(O5)[C@H](Br)[C@@H](Br)[C@]12C (stereo not given in full) | 102% (inactive)
10 | Cc1ccc2oc(=O)cc(-c3cc(-c4cc5ccccc5oc4=O)nc(N)c3C#N)c2c1 | 83.5% (inactive)
11 | COc1cc2c(cc1OCCCCN1CCN(CC(=O)Nc3ccc(Cl)cc3C(=O)c3ccccc3Cl)CC1)N=CC1CCCN1C2=O (stereo not given) | -57% (active)
12 | Cc1sc2c(c1C)c(=O)nc1c(-c3nc(-c4ccccc4)cs3)n[nH]n12 | 97.3% (inactive)
13 | C=CCN(/C=C1/C(=O)O[C@H](COC)[C@@]2(C)C1=C(O)C(=O)C1=C2[C@H](OC(C)=O)C[C@]2(C)C(=O)CC[C@@H]12)CC=C | 39.8% (inactive)
14 | COc1ccc2c(CCCc3ccc(Cl)cc3Cl)c3[n+](cc2c1OC)CCc1cc2c(cc1-3)OCO2 | 4.21% (active)
15 | COC(=O)[C@H](Cc1ccc(O)cc1)NC(=O)[C@@H](OC)[C@@H]1Cc2cc3cc(OC4CC(OC5CC(O)C(O)C(C)O5)C(O)C(C)O4)c(C)c(O)c3c(O)c2C(=O)[C@H]1OC1CC(OC2CC(OC3CC(C)(O)C(O)C(C)O3)C(O)C(C)O2)C(O)C(C)O1 (stereo not given in full) | 11.3% (inactive)
16 | CNC(=O)c1cc(Oc2cccc3nc(Nc4ccc(Cl)c(F)c4)ccc23)ccn1 | 82% (inactive)
17 | CC(=Nc1ccccc1)C1=C(O)C(Cc2ccccc2)NC1=O (stereo not given) | 19.3% (inactive)
18 | Clc1ccc(Nc2nccc(Nc3ccc4[nH]ncc4c3)n2)cc1 | 33% (inactive)
19 | Cc1cc2c(-c3nc4ccccn4c3Nc3cccc4ccccc34)c(O)c(O)cc2c(O)c1-c1c(C)cc2c(-c3nc4ccccn4c3Nc3cccc4ccccc34)c(O)c(O)cc2c1O | 23.9% (inactive)
20 | CCN1/C(=C/C=C/c2n(-c3ccccc3)c3ccc(-c4nc5ccccc5s4)cc3[n+]2CC)N(c2ccccc2)c2ccc(-c3nc4ccccc4s3)cc21 | 16.7% (inactive)

Row | Compound | growth
21 | Cc1cc(C2(c3ccc(O)c(C)c3)OS(=O)(=O)c3ccccc32)ccc1O | 108% (inactive)
22 | O=C1NC(=O)[C@@H](c2cn3c4c(cccc24)CCC3)[C@@H]1c1c[nH]c2ccccc12 | 27.5% (inactive)
23 | COc1ccc(S(=O)(=O)N(C(C)=O)c2ccccc2/C=C/c2cc[n+]([O-])cc2)cc1 | 23.6% (inactive)
24 | NC[C@@](O)(c1ccc(Cl)cc1)c1ccc(-c2cn[nH]c2)cc1 | 7.7% (active)
25 | COc1cc(NC2CCC(=O)N2c2ccc(Cl)cc2Cl)cc(OC)c1OC (stereo not given) | 96.8% (inactive)
26 | O=CC(OC(=O)c1ccccc1)C(OC(=O)c1ccccc1)C(COC(c1ccccc1)(c1ccccc1)c1ccccc1)OC(=O)c1ccccc1 (stereo not given) | -37.6% (active)
27 | CCN1CCN(Cc2ccc(Cc3ncc(F)c(-c4cc(F)c5nc(C)n(C(C)C)c5c4)n3)nc2)CC1 | -5.5% (active)
28 | C[C@]12O[C@H](C[C@]1(O)CO)n1c3ccccc3c3c4c(c5c6ccccc6n2c5c31)CNC4=O | 3.8% (active)
29 | COc1cc(N2CCC(N(C)C)CC2)ccc1Nc1ncc(Cl)c(Nc2ccccc2P(C)(C)=O)n1 | -1.28% (active)
30 | O=c1[nH]ccc2c(S(=O)(=O)N3CCCNCC3)cccc12 | 91.1% (inactive)
31 | Cc1cn(-c2cc(NC(=O)c3ccc(C)c(Nc4nccc(-c5cnccn5)n4)c3)cc(C(F)(F)F)c2)cn1 | 75.5% (inactive)
32 | CCCCCCCC(=O)SCC/C=C/[C@@H]1CC(=O)NCc2cccc(n2)C2=N[C@@](C)(CS2)C(=O)N[C@@H](C(C)C)C(=O)O1 | 3.63% (active)
33 | C=CC(=O)Nc1cccc(Oc2nc(Nc3ccc(N4CCN(C)CC4)cc3)nc3ccsc23)c1 | -62.2% (active)
34 | COc1ccc(Cl)c(Nc2nc3ccccc3nc2NS(=O)(=O)c2cccc(NC(=O)C(C)(C)N)c2)c1 | 65.7% (inactive)
35 | C[C@@H](Oc1cc(-n2cnc3ccc(CN4CCN(C)CC4)cc32)sc1C(N)=O)c1ccccc1C(F)(F)F | 13.6% (inactive)
36 | COc1ccc(Cc2cc(-c3ccccc3C)n[nH]c2=O)cc1 | 103% (inactive)
37 | CCc1nc2ccc(Cc3ccc(C(=O)NO)cc3)cc2c(=O)n1CCc1ccccc1 | -27.2% (active)
38 | COc1ccc2c(c1OC)C(=O)O[C@@H]2[C@H]1c2c(c(C#CC#Cc3ccc(F)c(F)c3)c3c(c2OC)OCO3)CCN1C | 104% (inactive)
39 | O=C1CC(c2ccc3c(c2)OCO3)c2ncn(-c3ccc(Cl)cc3)c2N1 (stereo not given) | 24.3% (inactive)
40 | Clc1ccc2c(NCCCNCc3ccc4c(c3)OCO4)ccnc2c1 | 28.9% (inactive)

— PubChem BioAssay (NCI)
